Source: the supplement of paper PMC8728848
The sample as a whole holds a higher share of the strongest signals than the screen did.

Experiments:
Experiment in all cases: glycan array binding signal (z-score within array); higher = stronger binding
Conditions in all cases: glycan notation: IUPAC condensed, linker removed
[1] = biological target: Fuc(a1-2)Gal(b1-4)GlcNAc(b1-6)GalNAc
How it was run: (§1)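 Glycan array binding is given as a within-array Z-score, which can be read as non-binding when negative. The arrays, 3228 of them, came from the Consortium for Functional Glycomics database and were retained only where the protein sequence was available. Z-scores were averaged across arrays of the same protein sequence at different concentrations or buffers and across linkers.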

[2] = biological target: Fuc(a1-2)[Gal(a1-3)]Gal(b1-4)GlcNAc(b1-3)GalNAc
How it was run: as §1

[3] = biological target: Fuc(a1-2)[GalNAc(a1-3)]Gal(b1-4)GlcNAc(b1-6)GalNAc
How it was run: as §1

[4] = biological target: Fuc(a1-2)[GalNAc(b1-3)]Gal
How it was run: as §1

[5] = biological target: Fuc(a1-3)[GalNAc(b1-4)]GlcNAc6S
How it was run: as §1

[6] = biological target: Gal(a1-3)Gal(b1-4)GlcNAc
How it was run: as §1

[7] = biological target: Gal(a1-3)Gal(b1-4)GlcNAc(b1-6)GalNAc
How it was run: as §1

[8] = biological target: Gal(b1-3)GlcNAc(b1-3)Gal(b1-4)[Fuc(a1-3)]GlcNAc(b1-6)[Gal(b1-3)GlcNAc(b1-3)]Gal(b1-4)Glc
How it was run: as §1

[9] = biological target: Gal(b1-4)GlcNAc(b1-3)Gal(b1-3)GalNAc
How it was run: as §1

[10] = biological target: Gal(b1-4)GlcNAc(b1-3)Gal(b1-4)GlcNAc(b1-3)Gal(b1-4)GlcNAc(b1-3)Gal(b1-4)GlcNAc(b1-2)Man(a1-3)[Gal(b1-4)GlcNAc(b1-3)Gal(b1-4)GlcNAc(b1-3)Gal(b1-4)GlcNAc(b1-3)Gal(b1-4)GlcNAc(b1-2)Man(a1-6)]Man(b1-4)GlcNAc(b1-4)[Fuc(a1-6)]GlcNAc
How it was run: as §1

[11] = biological target: Gal(b1-4)GlcNAc(b1-3)Gal(b1-4)GlcNAc(b1-3)Gal(b1-4)GlcNAc(b1-3)Gal(b1-4)GlcNAc(b1-3)Gal(b1-4)GlcNAc(b1-3)Gal(b1-4)GlcNAc(b1-2)Man(a1-3)[Gal(b1-4)GlcNAc(b1-3)Gal(b1-4)GlcNAc(b1-3)Gal(b1-4)GlcNAc(b1-3)Gal(b1-4)GlcNAc(b1-3)Gal(b1-4)GlcNAc(b1-3)Gal(b1-4)GlcNAc(b1-2)Man(a1-6)]Man(b1-4)GlcNAc(b1-4)GlcNAc
How it was run: as §1

[12] = biological target: Gal(b1-4)GlcNAc(b1-3)Gal(b1-4)[Fuc(a1-3)]GlcNAc(b1-3)Gal(b1-4)[Fuc(a1-3)]GlcNAc
How it was run: as §1

[13] = biological target: Gal(b1-4)GlcNAc(b1-3)[Gal(b1-4)GlcNAc(b1-6)]Gal(b1-4)GlcNAc
How it was run: as §1

[14] = biological target: Gal3S(b1-4)[Fuc(a1-3)]Glc6S
How it was run: as §1

[15] = biological target: Gal3S(b1-4)[Fuc(a1-3)]GlcNAc6S
How it was run: as §1

[16] = biological target: GalNAc(a1-3)Gal
How it was run: as §1

[17] = biological target: GalNAc(b1-3)Gal
How it was run: as §1

[18] = biological target: GalNAc(b1-3)Gal(a1-4)Gal(b1-4)GlcNAc(b1-3)Gal(b1-4)Glc
How it was run: as §1

[19] = biological target: GalNAc(b1-3)Gal(a1-6)Gal(b1-4)Glc
How it was run: as §1

[20] = biological target: GalNAc(b1-4)GlcNAc6S
How it was run: as §1

[21] = biological target: GalNAc4S6S(b1-4)GlcNAc
How it was run: as §1

[22] = biological target: Glc(a1-6)Glc(a1-6)Glc(a1-6)Glc
How it was run: as §1

[23] = biological target: GlcNAc(a1-4)Gal(b1-4)GlcNAc(b1-3)Gal(b1-4)Glc
How it was run: as §1

[24] = biological target: GlcNAc(b1-3)Gal(b1-4)GlcNAc(b1-3)Gal(b1-4)GlcNAc(b1-3)Gal(b1-4)GlcNAc(b1-3)Gal(b1-4)GlcNAc(b1-2)[GlcNAc(b1-3)Gal(b1-4)GlcNAc(b1-3)Gal(b1-4)GlcNAc(b1-3)Gal(b1-4)GlcNAc(b1-3)Gal(b1-4)GlcNAc(b1-6)]Man(a1-6)[GlcNAc(b1-3)Gal(b1-4)GlcNAc(b1-3)Gal(b1-4)GlcNAc(b1-3)Gal(b1-4)GlcNAc(b1-3)Gal(b1-4)GlcNAc(b1-2)Man(a1-3)]Man(b1-4)GlcNAc(b1-4)[Fuc(a1-6)]GlcNAc
How it was run: as §1

[25] = biological target: GlcNAc(b1-3)Gal(b1-4)GlcNAc(b1-6)[GlcNAc(b1-3)Gal(b1-3)]GalNAc
How it was run: as §1

[26] = biological target: GlcNAc(b1-3)GalNAc
How it was run: as §1

[27] = biological target: GlcNAc(b1-3)[GlcNAc(b1-6)]GalNAc
How it was run: as §1

[28] = biological target: GlcNAc(b1-6)GalNAc
How it was run: as §1

[29] = biological target: Kdn(a2-3)Gal(b1-4)[Fuc(a1-3)]GlcNAc
How it was run: as §1

[30] = biological target: Man(a1-6)Man
How it was run: as §1

B1: Cohesin-hDCIR (Homo sapiens) (protein)
chain: LDDLDAVRIKVDTVNAKPGDTVRIPVRFSGIPSKGIANCDFVYSYDPNVLEIIEIEPGDIIVDPNPDKSFDTAVYPDRKIIVFLFAEDSGTGAYAITKDGVFATIVAKVKEGAPNGLSVIKFVEVGGFANNDLVEQKTQFFDGGANVGDTTEPATPTTPVTTPTTTDDLDAASQKYSQLLEKKTTKELVHTTLECVKKNMPVEETAWSCCPKNWKSFSSNCYFISTESASWQDSEKDCARMEAHLLVINTQEEQDFIFQNLQEESAYFVGLSDPEGQRHWQWVDQTPYNESSTFWHPREPSDPNERCVVLNFRKSPKRWGWNDVNCLGPQRSVCEMMKIHLHHHHHH
[1]
  glycan array binding signal (z-score): 5.99
[2]
  glycan array binding signal (z-score): -0.635
[3]
  glycan array binding signal (z-score): 5.33
[4]
  glycan array binding signal (z-score): 3.31
[5]
  glycan array binding signal (z-score): 0.081
[6]
  glycan array binding signal (z-score): -0.455
[7]
  glycan array binding signal (z-score): 5.08
[8]
  glycan array binding signal (z-score): -0.655
[9]
  glycan array binding signal (z-score): -0.458
[10]
  glycan array binding signal (z-score): 2.82
[11]
  glycan array binding signal (z-score): -0.417
[12]
  glycan array binding signal (z-score): -0.584
[13]
  glycan array binding signal (z-score): -0.335
[14]
  glycan array binding signal (z-score): -0.343
[15]
  glycan array binding signal (z-score): 3.25
[16]
  glycan array binding signal (z-score): 1.17
[17]
  glycan array binding signal (z-score): 3.75
[18]
  glycan array binding signal (z-score): 4.3
[19]
  glycan array binding signal (z-score): 5.47
[20]
  glycan array binding signal (z-score): 0.86
[21]
  glycan array binding signal (z-score): -0.659
[22]
  glycan array binding signal (z-score): -0.038
[23]
  glycan array binding signal (z-score): -0.696
[24]
  glycan array binding signal (z-score): -0.597
[25]
  glycan array binding signal (z-score): -0.546
[26]
  glycan array binding signal (z-score): -0.415
[27]
  glycan array binding signal (z-score): -0.401
[28]
  glycan array binding signal (z-score): 4.02
[29]
  glycan array binding signal (z-score): -0.218
[30]
  glycan array binding signal (z-score): 3.2
